These results are taken from PubChem BioAssay (Tox21).

“And” between values parts separate entries of the source, which are not always exact repeats. Equal entries are not always repeated. Results filed as inconclusive are left out. Where a call stands in place of a potency, no number is given. Some structures have more than one record in an assay (separate samples or runs), and their calls can disagree. The source made the active and inactive calls. Calls come from the whole dose curve; as a rule, active = well fitted cell-killing curve with a large enough effect in the repeat runs; inconclusive = weak or mixed curves, or effect the other way; inactive = flat fitted curve, though single readings scatter.
Potency is the fitted concentration of half-maximal effect.

The nature of this assay: qHTS assay to identify small molecule agonists of the estrogen receptor beta (ER-beta) signaling pathway - cell viability counter screen (AID 1259380). Note: nearly all actives have a fitted effect of over 30% in size. The conditions noted are these: ER-beta-bla HEK293T viability, CellTiter-Glo luminescence, 16 h; series mostly up to 92.4 µM. From the text: National Center for Advancing Translational Sciences [NCATS]
NIH Chemical Genomics Center [NCGC]
U.S. Environmental Protection Agency [EPA]
National Institutes of Environmental Health Sciences [NIEHS]
National Toxicology Program [NTP]
U.S. Food and Drug Administration [FDA]
Estrogen receptor (ER), a nuclear hormone receptor, plays an important role in development, metabolic homeostasis and reproduction. Two subtypes of ER, ER-alpha and ER-beta, have similar expression patterns with some uniqueness in both types. Endocrine disrupting chemicals (EDCs) and their interactions with steroid hormone receptors like ER causes disruption of normal endocrine function. To identify the compounds that activate ER signaling, an ER beta-UAS-bla GripTite cell line (Life Technologies, Madison, WI, USA) containing a beta-lactamase reporter gene under the control of an UAS response element was used to screen Tox21 10K compound library. The cytotoxicity of the Tox21 compound library against the ER-beta-bla cell line was tested in parallel by measuring the cell viability using CellTiter-Glo assay in the same wells.
Tox21 Assay Protocol Summary:
ER-beta-UAS-bla HEK293T cells were dispensed at 2,000 cells/5 uL of assay medium containing 2% charcoal stripped FBS per well into black wall/clear-bottom 1536-well plates using a Multidrop Combi (ThermoFisher Scientific, Waltham, MA) dispenser. After the assay plates were incubated at a 37C and 5% CO2 for 6 hr, 23 nL of compounds dissolved in DMSO, positive controls or DMSO only was transferred to the assay plate by a Pintool station (Kalypsys, San Diego, CA). The plates were incubated at 37C and 5% CO2 for 16 hr. Then 1 uL of LiveBLAzerTM B/G FRET substrate was added using a BioRAPTR FRD (Flying Reagent Dispenser, Aurora Discovery, San Diego, CA) and then the plates were incubated at room temperature for 2 hours, and fluorescence intensity was measured by an Envision plate reader (PerkinElmer, Shelton, CT). For cell viability readout that measures cytotoxicity, 4 uL/well of CellTiter-Glo reagent was added into the assay plates using a FRD. After 30 min incubation at room temperature, the luminescence intensity in the plates was measured using a ViewLux (PerkinElmer) plate reader.
(In general: qHTS replaces the single test concentration by a dilution series.)
On to `O=c1ccc2ccccc2o1`, for which the Potency result was “inactive”.
As to `NC(=O)c1ccccc1O`, the Potency entry is “inactive”.
Take `CCCCOC(=O)CC(CC(=O)OCCCC)(OC(C)=O)C(=O)OCCCC`: the Potency entry was “inactive”.
Turning to `Nc1ccc(S(=O)(=O)c2ccc(N)cc2)cc1`, the Potency result was “inactive”.
For `O=c1cc[nH]c(=S)[nH]1`, the Potency entry was “inactive”.
The result for `Cc1cn([C@H]2C[C@H](N=[N+]=[N-])[C@@H](CO)O2)c(=O)[nH]c1=O` reads “inactive”; that for `O=C(O)c1cccnc1`, “inactive”.
For `Nc1ccn([C@H]2CC[C@@H](CO)O2)c(=O)n1`, the Potency entry was “inactive”.
Turning to `CC(=O)NS(=O)(=O)c1ccc(N)cc1`, the Potency entry is “inactive”.
For the compound `CC(=O)OCC(COC(C)=O)OC(C)=O`, the Potency result was “inactive”.
On to `CCCC(O)C(CC)CO` (stereo not given), for which the Potency entry was “inactive”.
For the compound `O=C(O)CCC(=O)O`, the Potency result was “inactive”.
As to `C[C@]12C=CC(=O)C=C1CC[C@@H]1[C@@H]2[C@@H](O)C[C@@]2(C)[C@H]1CC[C@]2(O)C(=O)CO`, the Potency result was “inactive”.
Under `NNC(=O)c1ccncc1` stands “inactive”; under `CC(O)CN(CCN(CC(C)O)CC(C)O)CC(C)O` (stereo not given), “inactive”.
On to `NC(=O)c1cnccn1`, for which the Potency result was “inactive and 33.5 µM (active)”.
Turning to `Cn1c(=O)c2[nH]cnc2n(C)c1=O`, the Potency result is “inactive”.
Take `O=C(O)CCCCCCCC(=O)O`: the Potency entry was “inactive”.
For the compound `CC(O)C(=O)O` (stereo not given), the Potency entry was “inactive”.
Consider `CCCCC(CC)COC(=O)/C=C/c1ccc(OC)cc1` (stereo not given), for which the Potency entry is “inactive”.
The result for `Cc1cc(=O)n(-c2ccccc2)n1C` reads “inactive”; that for `O=C(O)c1[nH]n(-c2ccc(S(=O)(=O)O)cc2)c(=O)c1N=Nc1ccc(S(=O)(=O)O)cc1`, “inactive”.
Consider `CC(C)[C@@H]1CC[C@@H](C)C[C@H]1O`, for which the Potency entry was “inactive”.
Consider `CCCCCCCCCCCCCCCC(=O)O`, for which the Potency result was “inactive”.
As to `CCCN(CCC)S(=O)(=O)c1ccc(C(=O)O)cc1`, the Potency result is “inactive”.
Take `Nc1ccc(S(=O)(=O)Nc2nccs2)cc1`: the Potency entry is “inactive”.
In the case of `O=S(=O)(O)c1ccc2cc(O)ccc2c1`, the Potency result is “inactive”.
Under `COc1ccc2[nH]cc(CCNC(C)=O)c2c1` stands “inactive”; under `C/C=C/c1ccc(OC)cc1`, “inactive”.
For `Cn1cc[nH]c1=S`, the Potency entry was “inactive”.
Consider `O=NO`, for which the Potency result was “inactive”.
With `O=C1NC(=O)c2ccccc21`, the Potency entry is “inactive”.
The result for `NC(=O)NC1NC(=O)NC1=O` (stereo not given) reads “inactive”; that for `Cc1cc(=O)[nH]c(=S)[nH]1`, “inactive”.
Consider `O=C(O)c1cccc([N+](=O)[O-])c1`, for which the Potency result was “inactive”.
As for `Cc1ccc(O)cc1`, the Potency result was “inactive”.
For the compound `CNC[C@H](O)c1cccc(O)c1`, the Potency result is “inactive”.
Consider `Nc1ccc(C(=O)O)cc1`, for which the Potency entry is “inactive”.
In the case of `CC(C)(Oc1ccc(C2CC2(Cl)Cl)cc1)C(=O)O` (stereo not given), the Potency entry was “inactive”.
Regarding `CC(=O)Nc1nnc(S(N)(=O)=O)s1`, the Potency entry was “inactive”.
